Source: PubChem
phage Ecoli inh – growth loss of phage-infected E. coli, primary screen, RecBCD inhibitor project, absorbance, with phage, HTS; 360,000 compounds, 0.26% hits; inhibition, % at 11.9 µM; in the data active = inhibition above about 11%
E coli growth-1 – E. coli V3065 growth inhibition, primary screen, counter-screen for AddAB inhibitor project, absorbance, OD600 | 18 h | inhibition, % at 11.9 µM | 330,000 compounds, 0.27% hits | AID 449728, 2010;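 active = inhibition above the campaign's mean inhibition across all tested compounds plus 3 SD, cut at about 9.9% in these data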;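 note: uninfected addAB+ strain grown without phage in ampicillin broth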
AddAB inh – growth inhibition of E. coli expressing H. pylori AddAB, primary screen, AddAB inhibitor project, absorbance. inhibition, % at 11.9 µM. 330,000 compounds, 0.29% hits; in the data active = inhibition above about 12%
Tat export inh – E. coli Tat export inhibitors, primary screen, MC4100, TorA-mCherry reporter, fluorescence, single point. 340,000 compounds, 0.036% hits. inhibition, % at 10 µM. AID 488895, 2010;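 active = mean replicate inhibition at least 50% and at least half of replicates individually reaching 50%; inconclusive = only one of the two criteria met; inactive = neither criterion met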;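 note: exported cargo escapes ClpAP degradation while cytoplasmic cargo is degraded and loses fluorescence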
E coli growth-2 – E. coli growth inhibition, primary screen, OD600. Escherichia coli growth, 23 h; active compounds read low. OD600 absorbance (test concentration not listed). 330,000 compounds, 0.21% hits;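 active = OD600 absorbance below the run mean of sample wells minus 3.6 SD, in any replicate, cut at about 0.56 in these data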
pCIP destab – p/CIP-EGFP fusion destabilizers, primary screen, fluorescence, F442A cells; decrease of EGFP signal, % at 10 µM; 16 h; Q05BA5; 290,000 compounds, 0.01% hits;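 active = EGFP signal decrease of at least 30% at 10 µM or well 3 SD below plate mean, unless failing retest; inactive = the rest, including hits failing retest or dose response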
Target sequence (Q05BA5 1-1403): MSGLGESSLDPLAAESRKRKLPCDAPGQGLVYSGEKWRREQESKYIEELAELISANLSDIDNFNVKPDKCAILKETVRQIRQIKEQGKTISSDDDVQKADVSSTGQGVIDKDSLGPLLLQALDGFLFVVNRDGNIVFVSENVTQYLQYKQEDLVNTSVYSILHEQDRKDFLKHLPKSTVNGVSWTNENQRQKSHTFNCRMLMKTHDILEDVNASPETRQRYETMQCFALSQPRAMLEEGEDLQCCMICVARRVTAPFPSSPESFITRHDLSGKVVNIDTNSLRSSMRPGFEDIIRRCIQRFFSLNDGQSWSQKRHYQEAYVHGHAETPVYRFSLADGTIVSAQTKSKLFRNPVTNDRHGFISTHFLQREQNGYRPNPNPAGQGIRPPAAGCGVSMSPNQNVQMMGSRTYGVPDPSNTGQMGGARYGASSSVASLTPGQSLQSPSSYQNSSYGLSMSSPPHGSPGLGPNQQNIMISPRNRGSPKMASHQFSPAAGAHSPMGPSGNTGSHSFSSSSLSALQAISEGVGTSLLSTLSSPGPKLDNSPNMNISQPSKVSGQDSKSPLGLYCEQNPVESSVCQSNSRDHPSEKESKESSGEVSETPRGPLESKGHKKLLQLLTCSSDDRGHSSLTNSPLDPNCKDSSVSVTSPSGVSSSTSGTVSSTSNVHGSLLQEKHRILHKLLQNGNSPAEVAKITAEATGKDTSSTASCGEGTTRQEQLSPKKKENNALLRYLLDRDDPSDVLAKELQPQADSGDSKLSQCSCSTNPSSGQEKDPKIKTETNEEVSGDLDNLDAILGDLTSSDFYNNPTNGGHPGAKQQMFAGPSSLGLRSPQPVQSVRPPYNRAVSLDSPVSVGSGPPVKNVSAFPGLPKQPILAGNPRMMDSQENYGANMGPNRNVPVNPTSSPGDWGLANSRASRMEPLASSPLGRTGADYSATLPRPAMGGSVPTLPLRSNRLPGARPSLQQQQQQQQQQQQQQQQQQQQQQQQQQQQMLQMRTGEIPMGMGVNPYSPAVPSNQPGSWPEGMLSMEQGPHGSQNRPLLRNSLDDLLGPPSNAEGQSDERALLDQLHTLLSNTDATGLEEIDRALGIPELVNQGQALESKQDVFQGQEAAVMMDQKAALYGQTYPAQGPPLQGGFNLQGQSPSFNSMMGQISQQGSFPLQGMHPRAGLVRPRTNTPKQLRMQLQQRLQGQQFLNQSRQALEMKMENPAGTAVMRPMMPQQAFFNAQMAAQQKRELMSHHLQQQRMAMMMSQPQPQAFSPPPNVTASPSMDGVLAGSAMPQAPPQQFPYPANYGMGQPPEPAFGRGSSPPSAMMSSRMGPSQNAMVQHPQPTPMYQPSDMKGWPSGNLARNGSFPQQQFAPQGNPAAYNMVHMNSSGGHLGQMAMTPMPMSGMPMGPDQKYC
AddAB confirm – growth loss of phage-infected E. coli expressing H. pylori AddAB, confirmation, AddAB inhibitor project, absorbance, E. coli V3065, T4 phage, triplicate; OD; T4 phage with gene 2 nonsense mutations; inhibition, % at 11.9 µM; shares compounds with AddAB inh; AID 488942, 2010; 880 compounds, 64% hits;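 active = mean inhibition above a set limit taken from the earlier primary screen, cut at about 13% in these data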;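 note: higher means less bacterial growth since AddAB block lets phage replicate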
RecBCD counter – growth loss of RecBCD+ E. coli with mutant T4 phage, counter-screen for AddAB inhibitor project, absorbance, V66 E. coli. inhibition, % at 11.9 µM. shares compounds with AddAB inh. AID 488955, 2010. 880 compounds, 73% hits. OD growth;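 active = mean inhibition above the mean of solvent-only control wells plus 3 SD, cut at about 4% in these data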;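 note: optical density read after an 18 h incubation at 37 °C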
Bact viability – bacterial viability inhibition counter-screen, confirmation, counter-screen for AddAB inhibitor project, absorbance; shares compounds with AddAB inh; absorbance (AddAB counterscreen); inhibition, % at 11.9 µM; 880 compounds, 35% hits; in the data active = inhibition above about 25%
RecBCD conf – growth loss of phage-infected RecBCD+ E. coli, confirmation, RecBCD inhibitor project, absorbance, E. coli V66, T4 gene 2 phage; shares compounds with phage Ecoli inh; E. coli V66 + T4 2- phage, growth OD; inhibition, % at 11.9 µM; 890 compounds, 45% hits; AID 651982, 2013;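 active = mean inhibition over triplicates exceeding the hit threshold derived in the original primary screen, cut at about 11% in these data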
Ecoli viability – E. coli viability inhibition, counter-screen for RecBCD inhibitor project, absorbance, high throughput; shares compounds with phage Ecoli inh; absorbance (OD) growth; inhibition, % at 11.9 µM; AID 651983, 2013; 890 compounds, 29% hits; in the data active = inhibition above about 20%;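 note: E. coli strain V66 grown with compound alone and no phage infection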
AddAB counter – growth loss of phage-infected AddAB-carrying E. coli, confirmation, counter-screen for RecBCD inhibitor project, absorbance, E. coli V3065, T4 phage. shares compounds with phage Ecoli inh. E. coli expressing H. pylori AddAB + T4 phage, OD growth; gene 2 mutant T4, recBCD-deleted host. inhibition, % at 11.9 µM. 890 compounds, 45% hits. AID 651984, 2013;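 active = mean inhibition above the solvent-only control wells' mean plus 3 SD, cut at about 22% in these data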;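 note: higher means less bacterial growth from phage killing when AddAB is blocked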
Of the large screens only hits and unclear results are named; the others gave an inactive call (follow-up assays come after a bar, where shown). Rows were chosen to be rich in hits. Some 0.51% of all compounds tested hit in one or more screens of this group.

Cc1ccc(C(=O)N/N=C\c2ccc([N+](=O)[O-])o2)cn1	phage Ecoli inh 18, E coli growth-1 20, AddAB inh 84 (no result: E coli growth-2) | AddAB confirm 101 | RecBCD counter 14 | Bact viability 36 | RecBCD conf inactive | Ecoli viability inactive | AddAB counter 97
COc1ccc(CC(NC(C)=O)C(=O)N2CCN(C(=O)N(C(C)C)C(C)C)CC2)cc1 (stereo unspecified)	none
CC(C)(CO)N=Cc1c(O)[nH]c2ccccc12	none (no result: phage Ecoli inh)
CCn1cc(C(=O)NN)c(=O)c2cc(F)c(N3CCCCC3)cc21	none (no result: E coli growth-1, AddAB inh)
CCc1nnc(NS(=O)(=O)c2ccc(NC(=S)Nc3ccc(F)cc3)cc2)s1	phage Ecoli inh 16, AddAB inh 15 | AddAB confirm inactive | RecBCD counter inactive | Bact viability inactive | RecBCD conf inactive | Ecoli viability inactive | AddAB counter inactive
O=C(NCc1ccc(F)cc1)C1CCC(CNS(=O)(=O)c2ccccc2)CC1 (stereo unspecified)	none
COc1ccc2c(C)c(CCC(=O)NC3CC3)c(=O)oc2c1	none
Cc1ccc(C)c(S(=O)(=O)N2CCN(Cc3ccc(O)c4ncccc34)CC2)c1	phage Ecoli inh 17, E coli growth-1 16, AddAB inh 17 | AddAB confirm 13 | RecBCD counter 15 | Bact viability inactive | RecBCD conf inactive | Ecoli viability inactive | AddAB counter inactive
CC(=O)N(O)CCCCCNC(=O)CCC(=O)N(O)CCCCCNC(=O)CCC(=O)N(O)CCCCCN	phage Ecoli inh 17, E coli growth-1 22, AddAB inh 18 (no result: E coli growth-2) | AddAB confirm inactive | RecBCD counter 13 | Bact viability inactive | RecBCD conf inactive | Ecoli viability inactive | AddAB counter inactive
O=C1c2ccccc2C(=O)c2c(Nc3ccc(CCO)cc3)ccc(O)c21	none (no result: E coli growth-2)
COc1cccc(/C=C2/SC(=S)N(CC(=O)NNC(=O)c3ccccc3O)C2=O)c1	phage Ecoli inh 14, AddAB inh 13 | AddAB confirm 17 | RecBCD counter 14 | Bact viability inactive | RecBCD conf 11 | Ecoli viability inactive | AddAB counter inactive
Cc1cc(NN=Cc2ccncc2)nc2ccccc12	none (no result: phage Ecoli inh, E coli growth-1, AddAB inh, Tat export inh, pCIP destab)
CCN1/C(=C/c2ccc3cc(C)ccc3[n+]2CC)Sc2ccccc21	phage Ecoli inh 14, E coli growth-1 28, AddAB inh 25, E coli growth-2 0.22 | AddAB confirm 46 | RecBCD counter 14 | Bact viability 30 | RecBCD conf inactive | Ecoli viability inactive | AddAB counter inactive
CCCCC(=O)NC(c1ccc(N(C)C)cc1)c1ccc2cccnc2c1O (stereo unspecified)	phage Ecoli inh 23, E coli growth-1 35, AddAB inh 25 (no result: E coli growth-2) | AddAB confirm 30 | RecBCD counter 23 | Bact viability inactive | RecBCD conf 13 | Ecoli viability inactive | AddAB counter inactive
O=C(CNc1cccc([N+](=O)[O-])c1)N/N=C/c1ccc([N+](=O)[O-])o1	phage Ecoli inh 18, E coli growth-1 33, AddAB inh 82 (no result: E coli growth-2) | AddAB confirm 102 | RecBCD counter 16 | Bact viability 60 | RecBCD conf 14 | Ecoli viability inactive | AddAB counter 66
Cc1n[nH]c(=S)n(NC(=O)CC(=O)Nn2c(=S)[nH]nc(C)c2=O)c1=O	phage Ecoli inh 16, E coli growth-1 13, AddAB inh 19 | AddAB confirm 33 | RecBCD counter 15 | Bact viability 32 | RecBCD conf 14 | Ecoli viability inactive | AddAB counter 35
C=CC1=C(C(=O)O)N2C(=O)[C@@H](NC(=O)/C(=N\O)c3csc(N)n3)[C@H]2SC1 (stereo in doubt)	phage Ecoli inh 99, E coli growth-1 99, AddAB inh 99 (no result: E coli growth-2, pCIP destab) | AddAB confirm 103 | RecBCD counter 101 | Bact viability 103 | RecBCD conf 104 | Ecoli viability 106 | AddAB counter 105
O=C(Cc1ccc([N+](=O)[O-])cc1)N/N=C/c1ccc([N+](=O)[O-])o1	phage Ecoli inh 13, E coli growth-1 14, AddAB inh 21 (no result: E coli growth-2) | AddAB confirm 75 | RecBCD counter 7.1 | Bact viability inactive | RecBCD conf inactive | Ecoli viability inactive | AddAB counter 67
O=[N+]([O-])c1cccc(Cl)c1NCCNc1ncc(C(F)(F)F)cc1Cl	none
Cc1ccccc1C(=O)NN=Cc1cccc2ccccc12	none (no result: phage Ecoli inh, E coli growth-1, AddAB inh, Tat export inh, pCIP destab)
CC1(C)OC(=O)C(=NNc2ccccc2)C(=O)O1	none (no result: E coli growth-2)
C/C(N=Nc1nc2ccccc2s1)=N\Nc1ccccc1O	phage Ecoli inh 33, E coli growth-1 11, AddAB inh 15 (no result: E coli growth-2) | AddAB confirm 32 | RecBCD counter 34 | Bact viability 31 | RecBCD conf 24 | Ecoli viability 27 | AddAB counter 39
O=C(Nc1cccnc1)Nc1ccccc1Cl	none
CCOC(=O)C1OC2(CCCC2)OC1C(=O)OCC (stereo unspecified)	none (no result: E coli growth-1, AddAB inh, pCIP destab)
O=C(Nc1cccnc1)c1ccc([N+](=O)[O-])s1	phage Ecoli inh 17, E coli growth-1 69, AddAB inh 99, E coli growth-2 0.07 (no result: pCIP destab) | AddAB confirm 100 | RecBCD counter 18 | Bact viability 47 | RecBCD conf inactive | Ecoli viability inactive | AddAB counter 86
Cc1cc(C)c2c(N=NN3CCOCC3)[nH]nc2n1	phage Ecoli inh 12, E coli growth-1 17, AddAB inh 77 | AddAB confirm 71 | RecBCD counter 4.2 | Bact viability 33 | RecBCD conf inactive | Ecoli viability inactive | AddAB counter 32
